Screening data as filed in PubChem.
The list is not random: actives were taken first. Their share in the collection is about 8.9%.
KB-3-1 cytotox – qHTS assay for MDR1-selective chemotherapeutics: Primary screen using the parental adenocarcinoma cell KB-3-1; actives 1.4% (n = 400,000); KB-3-1 viability, CellTiter-Glo ATP luminescence, 72 h; Potency, µM (series often up to 46.1 µM), most hits filed as cytotoxic; AID 1347075, 2019; further: potency means the concentration at half of the fitted maximal effect; on the % scale 0 is the no-effect control and ±100 the full control effect; nearly all actives have a fitted effect of over 60% in size
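Luminescent ATP read-out (CellTiter-Glo) measures survival of drug-naive KB-3-1 cells after 72 h compound exposure at 37 °C. Titration series was screened from lowest to highest concentration, with DMSO vehicle plates as background controls.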
DRD3 agonist – qHTS of D3 Dopamine Receptor Agonist: qHTS; D(3) dopamine receptor (Homo sapiens), P35462; D3R DiscoveRx beta-arrestin cells, luminescence, 90 min; max activation, %; actives 0.58% (n = 410,000); in the data active means max activation above about 30%; further: 0% is about no effect
Target sequence (P35462 whole entry, looked up): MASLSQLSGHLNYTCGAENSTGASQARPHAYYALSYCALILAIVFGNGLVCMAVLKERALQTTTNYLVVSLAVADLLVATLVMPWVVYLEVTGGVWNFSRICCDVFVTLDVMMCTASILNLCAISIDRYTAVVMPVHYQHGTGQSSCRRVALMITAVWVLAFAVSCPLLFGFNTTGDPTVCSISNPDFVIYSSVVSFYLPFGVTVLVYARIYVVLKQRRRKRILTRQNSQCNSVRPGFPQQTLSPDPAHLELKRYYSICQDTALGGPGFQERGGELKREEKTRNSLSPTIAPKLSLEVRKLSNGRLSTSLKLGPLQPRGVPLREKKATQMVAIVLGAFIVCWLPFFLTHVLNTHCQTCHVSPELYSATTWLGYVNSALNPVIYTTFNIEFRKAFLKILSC
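Agonist mode: compounds and dopamine controls were applied to plated cells for 90 min at 37 degrees C after an overnight attachment at 1500 cells/well. Luminescent read-out followed 30 - 60 minutes at room temperature with DiscoveRx detection reagent.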
KB-V1 cytotox – qHTS assay for MDR1-selective chemotherapeutics: Primary screen using the drug-selected MDR subline cells KB-V1 | KB-V1 MDR cells viability, CellTiter-Glo, 72 h | Potency, µM (doses to about 46.1 µM), actives largely listed as cytotoxic | actives 3.4% (n = 400,000); further: potency means the concentration at half of the fitted maximal effect; on the % scale 0 is the no-effect control and ±100 the full control effect; nearly all actives have a fitted effect of over 60% in size
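Drug-selected KB-V1 cells, grown in DMEM lacking phenol red with 10% FBS, receive compound titrations; after three days at 37 degrees C, surviving cell ATP is quantified by CellTiter-Glo luminescence and responses normalized and curve-fitted.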
SW480 rereplic – A quantitative high throughput screen for small molecules that induce DNA re-replication in SW480 colon adenocarcinoma cells. SW480 DNA re-replication, Hoechst DNA content imaging, 48 h. actives 1.8% (n = 340,000). Potency, µM (series often up to 46.1 µM), for inactives: at the top dose re-replication activation, usual class: activators. AID 624297, 2012; further: potency means the concentration at half of the fitted maximal effect; % of control where 0% means no effect; nearly all actives have a fitted effect of over 55% in size
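First, 250 cells per well were seeded. Next, compound or vehicle (23 nL) was pinned in, plates sat 48 hr at 37 C. Finally Hoechst was added for 40 min before fluorescence scanning.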
MCF10A rerep – A quantitative high throughput screen for small molecules that induce DNA re-replication in MCF 10a normal breast cells; MCF 10A DNA re-replication, Hoechst nuclear intensity, 48 h; Potency, µM (doses to about 46.1 µM), inactives show top-dose activity, positive = re-replication, hits mostly activators; actives 2.9% (n = 350,000); further: potency means the concentration at half of the fitted maximal effect; % of control where 0% means no effect; nearly all actives have a fitted effect of over 50% in size
D3 antag – qHTS of D3 Dopamine Receptor Antagonist: qHTS; D3R cells, DiscoveRx beta-arrestin luminescence, antagonist mode; active compounds read low; max response, negative = inhibition, %; AID 652054, 2013; D(3) dopamine receptor (Homo sapiens), P35462; actives 2.5% (n = 360,000); in the data active means max response below about -50%; inconclusive means no clear call, values can overlap the other calls; further: on the % scale 0 is the no-effect control and ±100 the full control effect
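Cells expressing the human receptor were seeded at 1500 cells/well, incubated overnight at 37 degrees C in 5% CO2, then exposed to library compounds with dopamine controls for 90 minutes at 37 degrees C before luminescent detection.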
The depositor's hits bear a star; [ ] = another dose, or the depositor's remark. Unless noted, the call rests on the fitted dose curve; in most records, active means well fitted curve in the direction sought with a large enough effect; inconclusive means small, poorly fitted or top-dose-only effect, or another doubt; inactive means no such curve, though single readings can be large; an effect the other way counts as inactive or inconclusive.

Results for CC(=O)N1CCc2cc(S(=O)(=O)CCC(=O)N3CCN(c4cccc(C)c4C)CC3)ccc21 ?
KB-3-1 cytotox: inactive; DRD3 agonist: 1; KB-V1 cytotox: inactive

Results for COc1cc(OC)cc(C(=O)N/N=C/c2ccc(OC)c(COc3ccc(F)cc3)c2)c1 ?
KB-3-1 cytotox: inconclusive; DRD3 agonist: -6; KB-V1 cytotox: 10µM*; SW480 rereplic: 5.8µM*; MCF10A rerep: 5.8µM*; D3 antag: -25

What do the screens show for `COc1ccc2oc(C(=O)N3CCN(C(c4ccccc4)c4ccccc4)CC3)c(C)c2c1`?
KB-3-1 cytotox: inactive; DRD3 agonist: 5; KB-V1 cytotox: inactive; SW480 rereplic: -65%; MCF10A rerep: inconclusive; D3 antag: 0

How did COc1ccc(NC(=O)C2CCCN(S(=O)(=O)c3ccc4c(c3)CCCC(=O)N4)C2)c(OC)c1 (configuration not stated) do in these assays?
KB-3-1 cytotox: inactive; DRD3 agonist: 3; KB-V1 cytotox: inactive

How did COc1ccc(O)c(CN2CCN(C/C=C/c3ccccc3)CC2)c1 do in these assays?
KB-3-1 cytotox: inactive; DRD3 agonist: -24; KB-V1 cytotox: 15µM*; SW480 rereplic: -7%; MCF10A rerep: 43%; D3 antag: -76*

What do the screens show for `C#CCNC(=O)C1=C[C@H](c2csc3ccccc23)C[C@H](OCc2ccc(CO)cc2)O1`?
KB-3-1 cytotox: inactive; DRD3 agonist: 4; KB-V1 cytotox: inactive; SW480 rereplic: inconclusive; MCF10A rerep: 2.1µM*; D3 antag: 18

How did CCO[C@@H]1O[C@H](C(COCc2ccccc2)OCc2ccccc2)[C@H](OCc2ccccc2)[C@H]1O (some centres not stated) do in these assays?
DRD3 agonist: -1

What do the screens show for `COc1cc2oc(-c3ccc(O)cc3)cc(=O)c2c(O)c1OC`?
KB-3-1 cytotox: inconclusive; DRD3 agonist: 0; KB-V1 cytotox: inconclusive; SW480 rereplic: -2%; MCF10A rerep: 12%; D3 antag: -9

Results for CCOc1ccc(/C=C/c2nc(C#N)c(NCCCOC)o2)cc1 ?
KB-3-1 cytotox: 5.2µM*; DRD3 agonist: -8; KB-V1 cytotox: 2.1µM*; SW480 rereplic: 2.1µM*; MCF10A rerep: 3.7µM*; D3 antag: -10

Results for COc1ccc(OC)c(-c2csc(NC(=O)c3ccccc3F)n2)c1 ?
KB-3-1 cytotox: inactive; DRD3 agonist: 10; KB-V1 cytotox: inactive; SW480 rereplic: inconclusive; MCF10A rerep: -1%; D3 antag: 8

What do the screens show for `O=C(C1CCCN(Cc2ccncc2)C1)N1CCc2ccccc2C1` (configuration not stated)?
KB-3-1 cytotox: inactive; DRD3 agonist: -7; KB-V1 cytotox: inactive; SW480 rereplic: -9%; MCF10A rerep: 8%; D3 antag: -72*

How did N#CC1=C(c2ccccc2)/C(=C/c2ccccc2)OC1=O do in these assays?
KB-3-1 cytotox: inconclusive; DRD3 agonist: -11; KB-V1 cytotox: inconclusive; SW480 rereplic: inconclusive; MCF10A rerep: 6.5µM*; D3 antag: -59*

Results for CC(Sc1nc2ccccc2n1C)C(=O)NC(c1ccccc1)c1ccccc1 (configuration not stated) ?
KB-3-1 cytotox: inactive; DRD3 agonist: 2; KB-V1 cytotox: 8.2µM*; SW480 rereplic: inconclusive; MCF10A rerep: inconclusive; D3 antag: -13

Results for Oc1ccc(CN2CCc3ccccc3C2)c2cccnc12 ?
KB-3-1 cytotox: 4.6µM*; DRD3 agonist: -13; KB-V1 cytotox: inconclusive; SW480 rereplic: inconclusive; MCF10A rerep: 2.3µM*; D3 antag: -114*

What do the screens show for `Oc1c(C(Nc2nccs2)c2ccc(C(F)(F)F)cc2)ccc2cccnc12` (configuration not stated)?
KB-3-1 cytotox: inconclusive; DRD3 agonist: 39*; KB-V1 cytotox: inconclusive; SW480 rereplic: 1.3µM*; MCF10A rerep: inconclusive; D3 antag: 27

How did Cc1ccc(N2C(=O)CSC23C(=O)N(CC(=O)Nc2ccc(C)cc2C)c2ccccc23)cc1 (configuration not stated) do in these assays?
KB-3-1 cytotox: inactive; DRD3 agonist: -3; KB-V1 cytotox: inconclusive

What do the screens show for `COc1ccc(C(=O)COC(=O)c2ccc(NC(=O)c3ccccc3)cc2)cc1`?
KB-3-1 cytotox: inactive; DRD3 agonist: 5; KB-V1 cytotox: 15µM*; SW480 rereplic: inconclusive; MCF10A rerep: 4%; D3 antag: 27

Results for CC1Cn2c(nnc2-c2ccc(F)cc2)S1 (configuration not stated) ?
KB-3-1 cytotox: inactive; DRD3 agonist: 0; KB-V1 cytotox: inactive; SW480 rereplic: -9%; MCF10A rerep: 12%; D3 antag: -8

Results for Cn1c(=O)n(-c2ccc(Br)cc2F)c(=O)c2sc3ccccc3c21 ?
KB-3-1 cytotox: inactive; DRD3 agonist: 1; KB-V1 cytotox: inactive

How did CCc1oc(C(=O)O)cc1CN(CC)CC do in these assays?
KB-3-1 cytotox: inactive; DRD3 agonist: -5; KB-V1 cytotox: inactive; SW480 rereplic: 1%; MCF10A rerep: -2%; D3 antag: -66*

How did O=C(O/N=C\c1ccc(N2CCCCC2)c([N+](=O)[O-])c1)c1cccc(C(F)(F)F)c1 do in these assays?
KB-3-1 cytotox: inconclusive; DRD3 agonist: -3; KB-V1 cytotox: inconclusive; SW480 rereplic: 8%; MCF10A rerep: 2%; D3 antag: inconclusive

How did CC(=O)n1cc(N(C(=O)CCl)c2ccc([N+](=O)[O-])cc2)c2ccccc21 do in these assays?
KB-3-1 cytotox: inconclusive; DRD3 agonist: -17; KB-V1 cytotox: inconclusive; SW480 rereplic: 16µM*; MCF10A rerep: inconclusive; D3 antag: 0

How did Cc1cc(C)c2c(n1)nn1c(NCCOCCO)cc(C)nc21 do in these assays?
KB-3-1 cytotox: inactive; DRD3 agonist: -5; KB-V1 cytotox: inactive; SW480 rereplic: -4%; MCF10A rerep: 2%; D3 antag: 6

Results for CCOCCCNC(=O)c1ccc(CN2CCc3ccccc3C2)cc1 ?
KB-3-1 cytotox: inactive; DRD3 agonist: -2; KB-V1 cytotox: inactive; D3 antag: -92*

Results for O=[N+]([O-])c1c(NCCCO)cc(Sc2nc3ccccc3s2)c2nonc12 ?
KB-3-1 cytotox: inactive; DRD3 agonist: -67; KB-V1 cytotox: inactive; SW480 rereplic: inconclusive; MCF10A rerep: inconclusive; D3 antag: -90*
